PD-1 reversal = activators reversing PD-1 mediated T-cell inhibition, primary screen, luminescence, primary human CD4 T cells, PD-L1 beads; activation, % (concentration not given with the values); CellTiter-Glo 96 h; 29,000 tested, under 10 active; AID 2316, 2010; call rule not given here
NOMO-1 viab = NOMO-1 AML cell viability reduction, primary screen, STK33 inhibitor project, CellTiter-Glo luminescence; NOMO-1 AML viability, 72 h; inhibition, % (concentration not given with the values); 37,000 compounds, 7.5% hits; AID 2330, 2010; in the data active = inhibition above about 80%; inconclusive = no clear call, values can overlap the other calls
MITF inh = inhibitors of MITF, primary screen, MITF inhibitor project, cell-based, luminescence. TRPM1 promoter luciferase, 24 h. inhibition, % (no concentration beside the values). 37,000 compounds, 0.28% hits. AID 2240, 2010; in the data active = inhibition above about 85%; inconclusive = no clear call, values can overlap the other calls; inactive = below about 68%;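 also: human melanocyte line stably carrying TRPM1 promoter luciferase reporter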
Hedgehog inh = Hedgehog pathway signaling inhibitors, primary screen, luminescence, Shh-LIGHT2 cells, Gli-luciferase | Shh-LIGHT2 Gli-luciferase reporter, 30 h | inhibition, % (concentration not given with the values) | 22,000 compounds, 2.1% hits | AID 2313, 2010;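 active = mean inhibition across valid replicates above about 65%, limit read from the data; inconclusive = mean under the limit, yet half or more replicates past it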;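 also: pathway switched on by Shh-conditioned medium diluted 1 in 25 in low serum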
A number is an active result; . = inactive; ? = inconclusive; / = no result given. The list is not random: actives were taken first. Their share in the collection is about 7.9%.

SMILES	PD-1 reversal	NOMO-1 viab	MITF inh	Hedgehog inh
C[C@@H]1CN([C@H](C)CO)C(=O)c2cc(NS(=O)(=O)c3ccc(F)cc3)ccc2O[C@@H]1CN(C)Cc1ccc(C(F)(F)F)cc1	.	112.0	.	.
Cc1nnc(SCC(=O)Nc2cc(Cl)c(Cl)cc2Cl)s1	.	.	.	/
CCSc1nccc(-c2ccc3c(c2)CCC(C)(C)O3)n1	.	.	.	78
C[C@@H]1CN([C@H](C)CO)C(=O)Cc2cc(NC(=O)Nc3ccc(F)cc3)ccc2O[C@H]1CN(C)Cc1ccc(C(F)(F)F)cc1	/	116.0	.	.
C[C@@H]1CN([C@H](C)CO)C(=O)Cc2cc(NS(C)(=O)=O)ccc2O[C@H]1CN(C)Cc1ccc(C(=O)Nc2ccccc2N)cc1	.	.	.	/
C[C@H](CO)N1C[C@H](C)[C@@H](CN(C)C(=O)Nc2ccc(C(F)(F)F)cc2)Oc2c(NC(=O)Nc3cccc4ccccc34)cccc2C1=O	.	100	.	.
COc1cccc(NC(=O)CSc2nnc(-c3ccccc3O)n2-c2ccccc2)c1	/	.	.	/
O=C(CC1c2ccccc2Oc2ccccc21)Nc1ccccc1C(=O)N1CCCCC1	.	.	.	/
Cc1ccc(S(=O)(=O)Nc2ccc3c(c2)CC(=O)N([C@H](C)CO)C[C@H](C)[C@H](CN(C)Cc2ccc(C(F)(F)F)cc2)O3)cc1	.	104.3	.	.
CC12CCC(c3c1nn(-c1ccccc1)c3C(F)(F)F)C2(C)C (stereo unspecified)	.	122.6	.	?
CCCCCCCCNC(C)C(O)c1ccc(SC(C)C)cc1 (stereo unspecified)	/	120.5	.	.
C[C@H](CO)N1C[C@H](C)[C@H](CN(C)Cc2ccccc2)Oc2c(NC(=O)Nc3ccc(C(F)(F)F)cc3)cccc2C1=O	/	.	.	.
CCn1c(SCC(=O)Nc2ccc3c(c2)OCCO3)nnc1-c1ccccc1	.	.	.	/
COc1ccc(-n2c(SCC(N)=O)nnc2-c2cccs2)cc1	.	.	.	/
Cc1coc(C)c1C(=O)CC1(O)C(=O)N(Cc2ccccc2)c2ccccc21 (stereo unspecified)	.	.	.	/
C[C@@H]1CN([C@H](C)CO)C(=O)c2cc(NC(=O)Cc3cn(C)c4ccccc34)ccc2O[C@@H]1CN(C)Cc1ccc(Oc2ccccc2)cc1	.	108	.	?
Cc1ccc(S(=O)(=O)Nc2cccc3c2O[C@H](CN(C)C(=O)Nc2ccc(C(F)(F)F)cc2)[C@H](C)CN([C@H](C)CO)C3=O)cc1	.	90.3	.	.
C[C@@H]1CN([C@@H](C)CO)C(=O)c2cccc(NC(=O)Nc3ccccc3)c2O[C@@H]1CN(C)Cc1ccc(Cl)c(Cl)c1	.	116	.	.
C[C@H](CO)N1C[C@H](C)[C@H](CN(C)Cc2ccc(Cl)c(Cl)c2)Oc2c(NC(=O)Nc3ccc(C(F)(F)F)cc3)cccc2C1=O	.	94	.	.
CC(=O)O[C@@H]1[C@@H](O)C[C@@]2(C)C(CC[C@@H](C)C23Cc2c(O)cc4c(c2O3)CN([C@@H](CCC(=O)O)C(=O)O)C4=O)C1(C)C (stereo partly specified)	.	.	.	.
O=C(CC1(O)C(=O)N(Cc2ccccc2)c2ccc(Cl)cc21)c1ccncc1 (stereo unspecified)	.	117.1	.	/
C[C@H]1CN([C@@H](C)CO)C(=O)c2cccc(NC(=O)C3CC3)c2O[C@@H]1CN(C)S(=O)(=O)c1ccc(Cl)cc1	.	.	.	.
C[C@H]1CN([C@@H](C)CO)C(=O)Cc2cc(NS(=O)(=O)c3ccc(Cl)cc3)ccc2O[C@H]1CN(C)Cc1ccc(C(=O)Nc2ccccc2N)cc1	.	139	.	/
Cc1c(S(=O)(=O)c2ccc(Cl)cc2)csc1C(=O)N(c1ccccc1)S(C)=O (stereo unspecified)	.	.	.	87.9
COc1ccc2nc(SCC(=O)Nc3cccc([N+](=O)[O-])c3)[nH]c2c1	.	.	.	/
SMILES	PD-1 reversal	NOMO-1 viab	MITF inh	Hedgehog inh
C[C@@H]1CN([C@@H](C)CO)C(=O)c2cccc(NC(=O)C3CC3)c2O[C@H]1CN(C)Cc1ccc(Oc2ccccc2)cc1	.	100.1	.	.
Cn1c(SCC(=O)Nc2ccccc2C(F)(F)F)nnc1-c1ccco1	.	.	.	/
COC(=O)c1ccc(C(=O)OC)c(NC(=O)CN2C(=O)c3cccc4cccc2c34)c1	/	.	.	/
CN(C)c1ccc(/C=C2\C(=O)Nc3ccccc32)c2ccccc12	.	86	.	.
CCNC(=O)CCc1nc(-c2ccc(OC)cc2)no1	.	.	.	/
CC(O)CCCC1Cc2cccc(O)c2C(=O)O1 (stereo unspecified)	.	.	.	.
Cc1ccc(S(=O)(=O)N(C)C[C@@H]2Oc3ccc(NC(=O)C4CC4)cc3CC(=O)N([C@H](C)CO)C[C@H]2C)cc1	.	.	.	.
O=C1c2ccccc2NC(c2ccccc2)N1N=C1CCCCCC1 (stereo unspecified)	.	.	.	.
CC(C)=CCc1c(O)cc(O)c2c(=O)cc(-c3ccc(O)cc3)oc12	.	93.9	.	.
C[C@@H]1CN([C@H](C)CO)C(=O)Cc2cc(NC(=O)Nc3ccc(C(F)(F)F)cc3)ccc2O[C@H]1CN(C)Cc1ccccc1	.	.	.	.
CCOC(=O)c1cnc(S/C=C/C(=O)c2ccc(C)cc2)nc1N	.	120	.	.
C[C@H](CO)N1C[C@H](C)[C@H](CN(C)Cc2ccc(Oc3ccccc3)cc2)Oc2ccc(NS(=O)(=O)c3ccc(F)cc3)cc2CC1=O	.	126	.	.
C=CC1(C)C=C2CCC3C(C)(C)C(O[C@@H]4O[C@@H](CO)[C@H](O)[C@H]4O)CCC3(C)C2CC1O[C@@H]1O[C@H](C)[C@H](O)[C@H](O)[C@H]1O (stereo partly specified)	.	.	.	.
Cc1ccc(S(=O)(=O)N(C)C[C@@H]2Oc3ccc(NC(=O)NC(C)C)cc3CC(=O)N([C@@H](C)CO)C[C@@H]2C)cc1	.	98.1	.	.
Cc1nc([N+](=O)[O-])c(Sc2nc3ccccc3[nH]2)n1Cc1ccccc1	.	101.2	.	/
COc1ccc(CN2C(=O)C(O)(CC(=O)c3cccs3)c3ccccc32)cc1OC (stereo unspecified)	.	106.3	.	/
NC(=O)C1CCN(C(=O)CSc2nnnn2-c2ccccc2)CC1	.	.	.	/
O=C(Nc1ccc(I)cc1C(=O)NCC1CCCO1)c1ccco1 (stereo unspecified)	.	.	.	/
C[C@@H]1CN([C@@H](C)CO)C(=O)c2cc(NC(=O)Nc3ccccc3)ccc2O[C@H]1CN(C)Cc1ccc(Cl)c(Cl)c1	.	123.6	?	.
C[C@@H]1CN([C@H](C)CO)C(=O)c2cc(NC(=O)Nc3ccc(F)cc3)ccc2O[C@H]1CN(C)Cc1ccc(C(F)(F)F)cc1	.	117	.	.
Cc1cc(C(F)(F)F)c2c(n1)sc1c(=O)[nH]c(C)nc12	.	.	.	.
CCn1c(SCC(=O)c2ccc(OC)cc2)nnc1-c1cc2cccc(OC)c2o1	.	.	.	/
C[C@H]1CN([C@@H](C)CO)C(=O)c2cc(NC(=O)Nc3ccc(C(F)(F)F)cc3)ccc2O[C@H]1CN(C)Cc1ccc2c(c1)OCO2	.	106	.	/
C[C@H](CO)N1C[C@H](C)[C@H](CN(C)Cc2ccc(Oc3ccccc3)cc2)Oc2ccc(NC(=O)C3CCCCC3)cc2CC1=O	.	.	.	.
N#C[C@@H]1O[C@H](COC(=O)c2ccccc2)[C@@H](OC(=O)c2ccccc2)[C@H]1OC(=O)c1ccccc1	.	.	.	/
C[C@@H]1CN([C@@H](C)CO)C(=O)c2cc(NC(=O)Nc3ccc4c(c3)OCO4)ccc2O[C@H]1CN(C)Cc1ccc(C(=O)Nc2ccccc2N)cc1	.	.	.	/

Screening data (PubChem BioAssay)
